Bioassay records (PubChem BioAssay)
KCNK9 inh: KCNK9 potassium channel inhibitors, primary screen, HEK293 cells, thallium flux. FluxOR thallium flux fluorescence; hits give low values. AID 488922, 2010. actives 1.2% (n = 310,000). B-score at 10 µM;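 active = ratio B-score over 3 SD below the library mean, with starting fluorescence within 5 SD of its mean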;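 also: negative B-score means less thallium flux so channel inhibition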
TMEM16A act: TMEM16A chloride channel activators or potentiators, primary screen, cell-based, HTS | Anoctamin-1 (Mus musculus), Q8BHY3 | HEK293 TMEM16A/YFP-H148Q/I152L, iodide quench fluorescence; hits give low values | B-score at 10 µM | actives 0.3% (n = 340,000);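 active = fluorescence-ratio B-score plate-corrected deviation score at least 3 library SD below zero, with starting fluorescence score within 5 deviations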;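 also: channel opened by trigger with iodide after compound preincubation; score built on the fluorescence ratio of max minus min over baseline; more negative score means more quench and so TMEM16A activation or potentiation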
ANO1 block: TMEM16A chloride channel inhibitors, primary screen, cell-based, HTS. Anoctamin-1 (Mus musculus), Q8BHY3. HEK293 TMEM16A/YFP iodide influx fluorescence, ionomycin. normalized B-score (activity score, 25-100; higher = stronger inhibition) at 10 µM. actives 1.2% (n = 310,000). AID 588511, 2011;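 active = ratio plate-corrected score three or more library SD toward inhibition, starting fluorescence score within five deviations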;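 also: score derived from kinetic fluorescence span divided by baseline fluorescence per well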
Kir21 block: inhibitors of mouse Kir2.1 inward-rectifier potassium channel. HEK293-Kir2.1, FluxOR thallium flux fluorescence; hits give low values. B-score at 10 µM. actives 0.85% (n = 310,000);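 active = fluorescence ratio B-score at or below minus 3 SD of library scores, with starting-brightness B-score within 2 SD, cut at about -4.2 in these data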;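 also: channel flux triggered by added potassium and thallium sulfate stimulus; B-score of peak minus minimum fluorescence over baseline after thallium stimulus; more negative B-score means stronger Kir2.1 block with less thallium influx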
Target sequence (P35561 whole entry, looked up): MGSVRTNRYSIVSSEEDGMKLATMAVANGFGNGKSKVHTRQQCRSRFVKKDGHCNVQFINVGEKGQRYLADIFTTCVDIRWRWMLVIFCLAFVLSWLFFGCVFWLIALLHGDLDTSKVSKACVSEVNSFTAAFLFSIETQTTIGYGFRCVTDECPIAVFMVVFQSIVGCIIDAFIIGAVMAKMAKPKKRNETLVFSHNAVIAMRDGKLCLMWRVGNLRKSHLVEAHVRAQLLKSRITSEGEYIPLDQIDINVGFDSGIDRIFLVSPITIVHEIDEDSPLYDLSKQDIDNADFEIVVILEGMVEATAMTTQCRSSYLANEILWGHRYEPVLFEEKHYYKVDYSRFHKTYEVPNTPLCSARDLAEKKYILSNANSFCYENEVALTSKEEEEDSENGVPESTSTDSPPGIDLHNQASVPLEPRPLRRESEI
KCNK3 block: human KCNK3 channel inhibitors, primary screen, CHO cells, FluxOR thallium flux, B-score. actives 0.84% (n = 340,000). Potassium channel subfamily K member 3 (Homo sapiens), O14649. FluxOR fluorescence; hits give low values. B-score at 10 µM;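 active = B-score under library mean minus 4 SD, starting fluorescence ratio at most library mean plus 5 SD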;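 also: more negative B-score means stronger inhibition of thallium flux through KCNK3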
An asterisk follows results filed as active. Compounds with a hit are over-represented: about 3.5% of the library has one in this group of screens.

Screening COc1ccc(NC(=O)c2cn(CCC#N)nc2-c2cccs2)cc1 returned KCNK9 inh inactive, TMEM16A act inactive, ANO1 block inactive, Kir21 block 1.08 and KCNK3 block inactive.
Screening CCCc1cc(C(=O)Nc2ccc(C(=O)c3ccc(F)cc3)cc2)n(C)n1 returned KCNK9 inh inactive, TMEM16A act inactive, ANO1 block 100*, Kir21 block 1.03 and KCNK3 block -12.1*.
Screening Cn1c(=O)cc(OCC(=O)N2CCC(N3CCCCC3)CC2)c2ccccc21 returned KCNK9 inh inactive, TMEM16A act inactive, ANO1 block inactive, Kir21 block 0.54 and KCNK3 block inactive.
`CC(=O)c1ccc(NC(=O)c2ccc3nc(-c4ccco4)c(-c4ccco4)nc3c2)cc1` gave KCNK9 inh inactive, TMEM16A act inactive, ANO1 block inactive, Kir21 block -0.28 and KCNK3 block -11.3*.
`COc1cc(NC(=O)CN2C(=O)c3ccccc3S2(=O)=O)c(OC)cc1Cl` gave KCNK9 inh inactive, TMEM16A act inactive, ANO1 block inactive, Kir21 block 1.42 and KCNK3 block inactive.
`CN(CC(=O)NCCc1ccccc1)Cc1ccco1` gave KCNK9 inh inactive, TMEM16A act inactive, ANO1 block inactive, Kir21 block 0.93 and KCNK3 block inactive.
`CCCn1c(NCc2c[nH]c3ccccc23)nc2ccccc21` gave KCNK9 inh inactive, TMEM16A act inactive, ANO1 block inactive, Kir21 block -7.4* and KCNK3 block inactive.
O=C1C[C@H]2[C@H](CO)[C@@H](OC(=O)c3ccc(-c4ccccc4)cc3)C[C@H]2O1 was read as KCNK9 inh inactive, TMEM16A act inactive, ANO1 block 25*, Kir21 block 0.98 and KCNK3 block inactive.
For CCN(CC)S(=O)(=O)c1cc(OC)c(Cl)cc1OC the results were KCNK9 inh inactive, TMEM16A act inactive, ANO1 block inactive, Kir21 block -2.1 and KCNK3 block inactive.
`COc1cc(C(C(=O)NC2CCCC2)N(CCO)C(=O)Cn2nnc(-c3ccc(C)o3)n2)ccc1O` (configuration not stated) gave KCNK9 inh inactive, TMEM16A act inactive, ANO1 block inactive, Kir21 block 2.13 and KCNK3 block inactive.
COc1ccc(CCNC(=O)/C(C#N)=C/c2cccc(OCc3ccccc3)c2)cc1OC was read as KCNK9 inh inactive, TMEM16A act inactive, ANO1 block inactive, Kir21 block -4.4* and KCNK3 block inactive.
For N#C/C(=C\c1cccc(Oc2ccccc2)c1)C(=O)N1CCOCC1 the results were KCNK9 inh inactive, TMEM16A act inactive, ANO1 block inactive, Kir21 block -13.1* and KCNK3 block inactive.
Screening C/C(=N\NC(=O)c1nn(C)c(C)c1Br)c1ccc(NC(=O)c2ccoc2C)cc1 returned KCNK9 inh -7.9*, TMEM16A act inactive, ANO1 block inactive, Kir21 block -0.75 and KCNK3 block inactive.
For CN(C)CCNc1ncnc2oc(-c3ccccc3)c(-c3ccccc3)c12 the results were KCNK9 inh inactive, TMEM16A act inactive, ANO1 block inactive, Kir21 block -4.7* and KCNK3 block inactive.
CCOC(=O)c1c(NC(=O)CSc2nnc3c(Cl)cc(Cl)cn23)sc2c1CCC2 was read as KCNK9 inh inactive, TMEM16A act inactive, ANO1 block inactive, Kir21 block -4.33* and KCNK3 block inactive.
Cc1ccc(SCCNC(=S)Nc2ccccc2)cc1 was read as KCNK9 inh inactive, TMEM16A act inactive, ANO1 block inactive, Kir21 block 0.21 and KCNK3 block inactive.
Cc1nc(CN(C)C(=O)c2cc(COc3c(F)cccc3F)on2)cs1 was read as KCNK9 inh inactive, TMEM16A act inactive, ANO1 block inactive, Kir21 block -0.23 and KCNK3 block inactive.
